Test [1] is described as follows: Quantitative High-Throughput drug screen in 47 multiple myeloma cell lines against the NCATS MIPE library collection: Karpas417_ECACC cell viability assay (AID 1918961). The settings on record: Karpas417 myeloma viability, CellTiter-Glo ATP luminescence, 48 h; viability (% of DMSO): at 45.8 µM (top of the series). The essentials:
(§1)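 CellTiter-Glo ATP luminescence gave viability after 48 h compound treatment at 37C of 500 multiple myeloma cells per well. Normalisation used DMSO-only wells as 100% and media-only wells as 0% viability; primary qHTS of approved and investigational drugs.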

Test [2] is described as follows: Quantitative High-Throughput drug screen in 47 multiple myeloma cell lines against the NCATS MIPE library collection: JIM3_ECACC cell viability assay (AID 1918963; further: nearly all actives have a fitted effect of over 35% in size). The essentials:
(§2)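 Myeloma cells (500 per well) were exposed to MIPE 4.0 compounds by pin transfer and incubated 48 hours at 37C, 5% CO2. Viability was read as ATP by CellTiter-Glo luminescence, normalised to DMSO (100%) and media-only (0%) wells.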

Test [3] can be described thus: Quantitative High-Throughput drug screen in 47 multiple myeloma cell lines against the NCATS MIPE library collection: INA6_PLB cell viability assay (AID 1918965; further: nearly all actives have a fitted effect of over 55% in size). The essentials: as §1
The nature of test [4]: Quantitative High-Throughput drug screen in 47 multiple myeloma cell lines against the NCATS MIPE library collection: H1112_PLB cell viability assay (AID 1918967; further: nearly all actives have a fitted effect of over 30% in size). The essentials:
as §1

Test [5] can be described thus: Quantitative High-Throughput drug screen in 47 multiple myeloma cell lines against the NCATS MIPE library collection: Karpas25_ECACC cell viability assay (AID 1918968; further: nearly all actives have a fitted effect of over 35% in size). The gist of the method: as §1
The nature of test [6]: Quantitative High-Throughput drug screen in 47 multiple myeloma cell lines against the NCATS MIPE library collection: KMS27_JCRB cell viability assay (AID 1918970). Further: nearly all actives have a fitted effect of over 30% in size. To be noted: KMS27 myeloma cells, CellTiter-Glo ATP viability, 48 h; viability (% of DMSO): at 45.8 µM (top of the series). The gist of the method: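 KMS27_JCRB myeloma cells, 500 per well, exposed 48 h at 37 C, 5% CO2 to MIPE 4.0 compounds. Viability from ATP by CellTiter-Glo luminescence, normalized to DMSO (100%) and medium-only (0%) wells.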

The nature of test [7]: Quantitative High-Throughput drug screen in 47 multiple myeloma cell lines against the NCATS MIPE library collection: KMS12BM_JCRB cell viability assay (AID 1918971). Further: nearly all actives have a fitted effect of over 35% in size. The gist of the method: (§3)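 Relative luminescence from CellTiter-Glo served as the viability signal, referenced to DMSO-treated (100%) and cell-free medium (0%) controls. Treatment lasted 48 hours at 37C with 500 cells per well.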

Test [8] can be described thus: Quantitative High-Throughput drug screen in 47 multiple myeloma cell lines against the NCATS MIPE library collection: KMS12PE_JCRB cell viability assay (AID 1918972). Further: nearly all actives have a fitted effect of over 30% in size. The gist of the method: as §1
Test [9] in a line: Quantitative High-Throughput drug screen in 47 multiple myeloma cell lines against the NCATS MIPE library collection: MOLP8_DSMZ cell viability assay (AID 1918977). Further: nearly all actives have a fitted effect of over 45% in size. The essentials:
(§4)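 ATP-based CellTiter-Glo luminescence after 48 h drug exposure (37 °C, 5% CO2) of 500 myeloma cells per well. DMSO-only wells set 100% viability, media-only wells 0%; MIPE 4.0 library added by pin tool.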

Test [10] in a line: Quantitative High-Throughput drug screen in 47 multiple myeloma cell lines against the NCATS MIPE library collection: NCIH929_DSMZ cell viability assay (AID 1918978). Further: nearly all actives have a fitted effect of over 35% in size. The gist of the method:
as §4

A short description of test [11]: Quantitative High-Throughput drug screen in 47 multiple myeloma cell lines against the NCATS MIPE library collection: JIM1_ECACC cell viability assay (AID 1918964). The essentials: as §1
Test [12] in a line: Quantitative High-Throughput drug screen in 47 multiple myeloma cell lines against the NCATS MIPE library collection: KMS26_JCRB cell viability assay (AID 1918975). Further: nearly all actives have a fitted effect of over 45% in size. The essentials:
as §3

A short description of test [13]: Quantitative High-Throughput drug screen in 47 multiple myeloma cell lines against the NCATS MIPE library collection: MM1S_ATCC cell viability assay (AID 1918980). Further: nearly all actives have a fitted effect of over 45% in size. The essentials:
as §4

Test [14] is described as follows: Quantitative High-Throughput drug screen in 47 multiple myeloma cell lines against the NCATS MIPE library collection: MM1R_ATCC cell viability assay (AID 1918981). Further: nearly all actives have a fitted effect of over 35% in size. The gist of the method:
as §4

The nature of test [15]: Quantitative High-Throughput drug screen in 47 multiple myeloma cell lines against the NCATS MIPE library collection: OCIMY1_PLB cell viability assay (AID 1918979). Further: nearly all actives have a fitted effect of over 35% in size. The gist of the method:
as §4

The nature of test [16]: Quantitative High-Throughput drug screen in 47 multiple myeloma cell lines against the NCATS MIPE library collection: JJN3_DSMZ cell viability assay (AID 1918966; further: nearly all actives have a fitted effect of over 50% in size). The essentials:
as §1

Test [17] is described as follows: Quantitative High-Throughput drug screen in 47 multiple myeloma cell lines against the NCATS MIPE library collection: KMS20_JCRB cell viability assay (AID 1918973). Further: nearly all actives have a fitted effect of over 45% in size. The essentials: as §1
Test [18] in a line: Quantitative High-Throughput drug screen in 47 multiple myeloma cell lines against the NCATS MIPE library collection: MMM1_PLB cell viability assay (AID 1918976). Further: nearly all actives have a fitted effect of over 35% in size. The gist of the method:
as §4

Test [19] in a line: Quantitative High-Throughput drug screen in 47 multiple myeloma cell lines against the NCATS MIPE library collection: KHM11_PLB cell viability assay (AID 1918962). Further: nearly all actives have a fitted effect of over 35% in size. The gist of the method:
as §2

Inconclusive results are not listed. Calls of active or inactive are those of the source. The call rests on the fitted dose curve; in most records, active means well fitted curve in the direction sought with a large enough effect; inconclusive means small, poorly fitted or top-dose-only effect, or another doubt; inactive means no such curve, though single readings can be large; an effect the other way counts as inactive or inconclusive.
Potency means the concentration at half of the fitted maximal effect.

As to `O=C(O)C(=O)Nc1cccc(C2=NN=N[N]2)c1`, the Potency result in test [1], in test [2], in [3], in test [4], in test [5] and in test [6] was “inactive” throughout. The Potency entry in test [7], in test [8], in [9] and in test [10] was “inactive” in each case.

Consider `O=C(O)CCCCCC(=O)NN=C1CCCC1`, for which the viability (% of DMSO) in test [1] is 136% (active). For the same compound, the Potency result in [2], in [11], in [3], in [5], in test [6] and in test [8] was “inactive” each time. For the same compound, the Potency result in test [12], in test [9], in test [13] and in [14] was “inactive” throughout.

As for `CC1(C)[C@H](O[C@H]2O[C@H](C(=O)O)[C@@H](O)[C@H](O)[C@H]2O[C@@H]2O[C@H](C(=O)O)[C@@H](O)[C@H](O)[C@H]2O)CC[C@@]2(C)[C@H]1CC[C@]1(C)[C@H]2C(=O)C=C2[C@H]3C[C@@](C)(C(=O)O)CC[C@]3(C)CC[C@]21C`, the Potency entry in test [1], in [2], in test [4], in test [5], in test [6] and in [8] was “inactive” each time. The Potency entry in test [12] and in test [10] was “inactive” throughout.

As for `COc1cc(C)c(C=CC(C)=CC=CC(C)=CC(=O)O)c(C)c1C`, the Potency result in test [1], in test [11], in test [5], in [12], in [10] and in [15] was “inactive” throughout. Further, the Potency result in test [14] is “inactive”. Further, the Potency is 0.166 µM (active) in [2] and 5.26 µM (active) in test [3].

With `O=C(O)c1ccc(Nc2ncc3c(n2)-c2ccc(Cl)cc2C(c2c(F)cccc2F)=NC3)cc1`, the Potency entry in test [1], in [6], in [18] and in [15] was “inactive” each time. Also, the Potency in test [2] was 4.69 µM (active); in [3], 1.87 µM (active); in [16], 3720 nM (active); in test [4], 16.6 µM (active); in test [5], 14.8 µM (active); in test [7], 296 nM (active). The results for the Potency in test [17] and in [10] were 14.8 µM (active) and 4.18 µM (active), respectively.

Take `CN(C)CC(=O)N1CCC(c2ccc(NC(=O)c3ncc(C#N)[nH]3)c(C3=CCCCC3)c2)CC1`: the Potency in test [1] is 2.35 µM (active); in test [11], 5.26 µM (active); in test [3], 14.8 µM (active); in test [4], 18.7 µM (active); in [5] it was 23.5 µM (active); in test [8] it was 5.26 µM (active). In addition, the Potency in [17] is 13.2 µM (active); in [9] it was 5.26 µM (active); in test [10], 16.6 µM (active); in test [13], 2.35 µM (active); in test [14], 8.33 µM (active). In test [7], the Potency entry was “inactive”.

For `COC1=C(OC)C(=O)C(CC=C(C)CCC=C(C)CCC=C(C)CCC=C(C)CCC=C(C)CCC=C(C)CCC=C(C)CCC=C(C)CCC=C(C)CCC=C(C)C)=C(C)C1=O`, the Potency result in [1], in [2], in [3], in test [4], in test [5] and in test [6] was “inactive” each time. The Potency result in test [8], in test [12], in test [9], in test [10] and in test [14] was “inactive” throughout.

`CC[C@H]1OC(=O)[C@H](C)[C@@H](O[C@H]2C[C@@](C)(OC)[C@@H](O)[C@H](C)O2)[C@H](C)[C@@H](O[C@@H]2O[C@H](C)C[C@H](N(C)C)[C@@H]2O)[C@](C)(OC)C[C@@H](C)C(=O)[C@H](C)[C@@H](O)[C@]1(C)O`: the Potency result in test [1], in test [2], in test [3], in test [4], in test [5] and in test [6] was “inactive” each time. Further, the Potency entry in [8], in [17], in test [12], in test [18], in test [10] and in [15] was “inactive” each time. Further, in [14], the Potency result was “inactive”.

In the case of `Nc1nc2c(c(=O)[nH]1)N(C=O)[C@H](CNc1ccc(C(=O)N[C@@H](CCC(=O)O)C(=O)O)cc1)CN2`, the Potency entry in [19], in test [2], in test [11], in test [3], in test [4] and in test [5] was “inactive” throughout. For the same compound, the Potency entry in test [6], in test [8], in test [10] and in test [15] was “inactive” in each case.

For `C=CCNC1=C2C[C@@H](C)C[C@H](OC)[C@@H](O)[C@@H](C)C=C(C)[C@H](OC(N)=O)[C@@H](OC)C=CC=C(C)C(=O)NC(=CC1=O)C2=O`, the Potency in test [19] is 590 nM (active); in test [2], 2.64 µM (active); in test [11], 0.662 µM (active); in test [3] it was 0.209 µM (active); in test [16], 332 nM (active); in [4], 14.8 µM (active). For the same compound, the Potency in test [5] is 1.48 µM (active); in test [6], 105 nM (active); in test [7] it was 469 nM (active); in [8], 0.0833 µM (active); in test [17], 0.001 µM (active); in test [12], 2.35 µM (active). Further, the Potency is 5.9 µM (active) in test [18]; 0.264 µM (active) in [9]; 1.18 µM (active) in [10]; 1.05 µM (active) in [15]; 2.35 µM (active) in test [13]; 1.32 µM (active) in [14].

As for `CC(C)(C)c1nc2c3cc[nH]c(=O)c3c3cc(F)ccc3c2[nH]1`, the Potency in test [19] is 1480 nM (active); in [2], 1.87 µM (active); in [3], 0.418 µM (active); in [16] it was 662 nM (active); in test [4] it was 1.18 µM (active); in test [17], 1.32 µM (active). The Potency in test [12] is 0.0118 µM (active); in test [18], 0.662 µM (active); in [13], 14.8 µM (active); in test [14] it was 2.64 µM (active). Further, the Potency result in test [11], in [6] and in test [8] was “inactive” each time.

The values above are taken from PubChem BioAssay (NCATS).
